An excerpt weighted towards active compounds, which were near 11% of everything screened.
L3MBTL1 block: inhibitors of human L3MBTL1. Q9Y468. AlphaScreen L3MBTL1–H3K9me1 peptide binding. Potency, µM (titrated, usually from 57.1 µM), inactives show top-dose activity, negative = inhibition, usual class: inhibitors. 0.66% of 230,000 active; also: % is scaled to controls: 0 for no effect and ±100 for the full control effect; nearly all actives have a fitted effect of over 60% in size
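Read-out is AlphaScreen signal from streptavidin donor and nickel chelate acceptor beads (10 ug/mL final each) bridging L3MBTL1 (50 nM) and biotinylated K9-monomethylated H3(1-15) peptide (75 nM), after 30 min compound exposure at room temperature.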
G9a inh: inhibitors of human histone lysine methyltransferase G9a. Potency, µM (top dose mostly 102 µM), for inactives: top-dose activity, negative = inhibition, actives largely listed as inhibitors. G9a H3K9 monomethylation, AlphaScreen, 2 h. Q96KQ7. AID 504332. 8.8% of 350,000 active; also: % is scaled to controls: 0 for no effect and ±100 for the full control effect; nearly all actives have a fitted effect of over 75% in size
Target sequence (Q96KQ7 913-1193 limits assumed): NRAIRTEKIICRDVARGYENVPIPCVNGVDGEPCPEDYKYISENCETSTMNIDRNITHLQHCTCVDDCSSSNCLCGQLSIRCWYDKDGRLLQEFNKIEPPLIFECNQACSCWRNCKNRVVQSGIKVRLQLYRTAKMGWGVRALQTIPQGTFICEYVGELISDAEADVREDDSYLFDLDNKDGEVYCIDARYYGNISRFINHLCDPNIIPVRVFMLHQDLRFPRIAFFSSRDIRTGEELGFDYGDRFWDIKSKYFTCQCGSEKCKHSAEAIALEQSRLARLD
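Compounds were preincubated with 20 nM G9a for 15 min, after which biotinylated H3K9 peptide (500 nM) and SAM (20 uM) started a 2 h room-temperature reaction. Monomethylated product was quantified by antibody-based AlphaScreen chemiluminescence.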
JMJD2A Tudor inh: blocks the human JMJD2A Tudor domain; AlphaScreen JMJD2A-Tudor / H3K4me3 peptide binding; O75164; 4.4% of 390,000 active; Potency, µM (series often up to 114 µM), without a hit: top-dose activity change, negative = inhibition, hits mostly inhibitors; AID 504339; also: % is scaled to controls: 0 for no effect and ±100 for the full control effect; nearly all actives have a fitted effect of over 50% in size
HP1b binding inh: HP1-beta chromodomain-methylated histone interaction inhibition; P83916; AlphaScreen HP1-beta / biotin-H3K9me3 peptide binding; 0.56% of 390,000 active; Potency, µM (series often up to 114 µM), without a hit: top-dose activity change, negative = inhibition, actives largely listed as inhibitors; also: nearly all actives have a fitted effect of over 70% in size
Target sequence (P83916 whole entry, looked up): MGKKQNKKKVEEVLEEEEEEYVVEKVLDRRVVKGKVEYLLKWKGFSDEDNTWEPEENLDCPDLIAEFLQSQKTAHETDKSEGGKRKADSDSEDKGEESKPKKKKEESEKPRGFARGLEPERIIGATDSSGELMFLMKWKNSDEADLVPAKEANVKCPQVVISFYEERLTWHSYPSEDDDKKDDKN
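AlphaScreen: HP1-beta (50 nM) preformed 30 min with biotin-H3(1-18)K9me3 peptide (50 nM) in PBS pH 7.4, 0.01% Tween-20. Compound added for 30 min at RT, then streptavidin donor/nickel chelate acceptor beads (10 ug/mL) for 30 min.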
BAZ2B inh: BAZ2B (human) inhibition; 4.4% of 360,000 active; Potency, µM (doses to about 114 µM), inactives show at the highest dose activity change, negative = inhibition, hits mostly inhibitors; AlphaScreen BAZ2B-H3K14Ac peptide displacement; AID 504333; also: % is scaled to controls: 0 for no effect and ±100 for the full control effect; nearly all actives have a fitted effect of over 60% in size
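Compounds, titrated to a top concentration of 110 uM, were incubated 30 min at room temperature with preformed BAZ2B/acetyl-K14 H3 peptide complex (50 nM each). Proximity signal was measured by AlphaScreen after 20 min with beads.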
* = called active by the depositor; [ ] = another dose, or the depositor's remark. Calls follow the shape of the dose curve; as a rule, active = well fitted inhibition curve with a large enough effect; inconclusive = small, poorly fitted or top-dose-only effect; inactive = no such curve, though single readings can be large or run the other way. Potency is read from the fitted curve at half-maximal effect.

`CC(=O)Nc1nc(C)c(-c2csc(Nc3ccc(O)cc3)n2)s1` gave L3MBTL1 block -9.6%, G9a inh 4.47µM*, JMJD2A Tudor inh 50.1µM*, HP1b binding inh inconclusive and BAZ2B inh 50.1µM*.
`Fc1ccc2nc(Nc3ccccc3)sc2c1` gave L3MBTL1 block 0.1%, G9a inh 7.5%, JMJD2A Tudor inh -2.3%, HP1b binding inh 17.3% and BAZ2B inh -2.2%.
For COc1ccccc1NC(=S)NC1CCC(CC2CCC(NC(=S)Nc3ccccc3OC)CC2)CC1 (centres undefined) the results were L3MBTL1 block 7.5%, G9a inh 15.4%[59 µM], JMJD2A Tudor inh -25.7%, HP1b binding inh 2.7% and BAZ2B inh 21.3%.
Screening O=c1cnc2cnc(Oc3ccccc3)nc2n1CCc1ccccc1 returned G9a inh -3.5%[12.7 µM].
For COC(=O)[C@@]1(Cc2ccc(OC)cc2)[C@H]2c3cc(C(=O)N4CCCC4)n(CCc4c[nH]c5ccc(O)cc45)c3C[C@H]2CN1C(=O)c1ccccc1 the results were L3MBTL1 block -9.4%, G9a inh 50.1µM* and BAZ2B inh inconclusive.
`COC(=O)c1ccc(Nc2ncnc3c2cnn3-c2ccccc2)cc1` gave G9a inh 2.6%[59 µM], JMJD2A Tudor inh -12.8%, HP1b binding inh 25.6% and BAZ2B inh 0.2%.
Screening Cc1ccc(Nc2nnc(SCC(=O)Nc3ccc(S(=O)(=O)N4CCOCC4)cc3)s2)cc1 returned G9a inh inconclusive, JMJD2A Tudor inh -9.7%, HP1b binding inh 38.6% and BAZ2B inh 5.1%.
Screening COc1ccc(N2CCN(CC(=O)Nc3nc4c(s3)CC(C)CC4)CC2)cc1 (centres undefined) returned L3MBTL1 block inconclusive, G9a inh 10µM*, JMJD2A Tudor inh 50.1µM* and HP1b binding inh inconclusive.
For C#CCOCCOCCOCCNc1nc(N2CCOCC2)nc(N2CCN(C(=O)[C@H]([C@@H](C)CC)n3cc(CCCCN)nn3)CC2)n1 the results were L3MBTL1 block 7.2%, G9a inh 50.1µM*, JMJD2A Tudor inh inconclusive, HP1b binding inh 16.3% and BAZ2B inh inconclusive.
Screening C#CCOCCOCCOCCNc1nc(N2CCN(C(=O)[C@H](CCC(=O)O)n3cc(C(N)CC(C)C)nn3)CC2)nc(N2CCN(C(=O)[C@H](Cc3cc4ccccc4[nH]3)n3cc(C(N)CC(C)C)nn3)CC2)n1 (some centres undefined) returned L3MBTL1 block -22.4%, G9a inh inconclusive, JMJD2A Tudor inh inconclusive, HP1b binding inh 11.6% and BAZ2B inh 50.1µM*.
`Cc1ccccc1CN(C)C(=O)c1ccc2ccccc2n1` gave G9a inh -2.0%, JMJD2A Tudor inh 6.5%, HP1b binding inh 18.4% and BAZ2B inh 0.5%.
Screening Cn1c(CSCc2ccc(Cl)c(Cl)c2)n[nH]c1=S returned L3MBTL1 block -0.4%, G9a inh inconclusive, JMJD2A Tudor inh 89.1µM*, HP1b binding inh -6.5% and BAZ2B inh -8.2%.
Screening O=C(O)c1cccc(OS(=O)(=O)c2cc(Br)ccc2Br)c1 returned L3MBTL1 block 4.7%, G9a inh 4.5%[12.7 µM], JMJD2A Tudor inh 0.7%, HP1b binding inh 24.5% and BAZ2B inh 8.9%.
CC1(C)Cc2c(C#N)c(N)n(-c3ccccc3)c(=S)c2CO1 was read as L3MBTL1 block -1.4%, JMJD2A Tudor inh 3.9%, HP1b binding inh 36.6% and BAZ2B inh -4.9%.
COc1ccc(OC)c(Nc2nc(-c3sc(N)nc3C)cs2)c1 was read as L3MBTL1 block -28.7%, G9a inh 31.6µM*, JMJD2A Tudor inh 50.1µM*, HP1b binding inh inconclusive and BAZ2B inh 44.7µM*.
For COc1ccc(C(c2nnnn2C(C)(C)C)N2CCN(c3nc4ccccc4s3)CC2)cc1 (centres undefined) the results were L3MBTL1 block -3.1%, G9a inh -40.7%[59 µM], JMJD2A Tudor inh -17.2%, HP1b binding inh 23.5% and BAZ2B inh -13.5%.
For COc1cccc2sc(N(Cc3cccnc3)C(=O)Cc3ccccc3)nc12 the results were G9a inh 2.2%[59 µM], JMJD2A Tudor inh -22.7%, HP1b binding inh 39.9% and BAZ2B inh inconclusive.
Cc1ccnc(NS(=O)(=O)c2ccc(NC(=O)CCc3ccccc3)cc2)n1 was read as G9a inh inconclusive, JMJD2A Tudor inh -5.5%, HP1b binding inh 1.0% and BAZ2B inh -20.1%.
For CC1CCN(S(=O)(=O)c2ccc(NC(=O)CN3CCN(C)CC3)cc2)CC1 the results were L3MBTL1 block 4.8%, G9a inh 11.2µM*, JMJD2A Tudor inh 3.16µM*, HP1b binding inh inconclusive and BAZ2B inh inconclusive.
For O=C(NN=Cc1ccccc1O)C(O)(c1ccccc1)c1ccccc1 the results were JMJD2A Tudor inh -1.4% and HP1b binding inh 46.0%.
Cc1ccc(-c2nnc3ccc(SCC(=O)Nc4cc(C)on4)nn23)cc1 was read as L3MBTL1 block 2.0%, G9a inh inconclusive, JMJD2A Tudor inh -1.9%, HP1b binding inh 28.6% and BAZ2B inh 3.0%.
Screening NC(=O)/C=C\C(=O)Nc1cccc(C(F)(F)F)c1 returned L3MBTL1 block -3.3%, G9a inh 10µM*, JMJD2A Tudor inh -12.5%, HP1b binding inh 16.0% and BAZ2B inh -7.9%.
For O=C(Nc1ccc(OCc2cc(=O)n3ccccc3n2)cc1)c1ccccc1Cl the results were G9a inh -21.6%[59 µM], JMJD2A Tudor inh -35.7%, HP1b binding inh 22.4%[57 µM] and BAZ2B inh 6.1%.
For O=C(CCCN1C(=O)/C(=C/c2ccccc2Cl)SC1=S)Nc1cccnc1 the results were G9a inh -34.5%, JMJD2A Tudor inh 22.4µM*, HP1b binding inh -17.1% and BAZ2B inh inconclusive.
S=C(NCCCn1ccnc1)NC1CCCCC1 was read as L3MBTL1 block 0.0%, G9a inh 5.7%[59 µM], JMJD2A Tudor inh -3.5%, HP1b binding inh 33.3% and BAZ2B inh -37.4%.
Screening Cc1cc(C)c2c(N)c(C(=O)c3ccccc3)sc2n1 returned L3MBTL1 block 22.6%, JMJD2A Tudor inh 8.1%, HP1b binding inh 82.0% and BAZ2B inh 8.2%.
Screening COc1cccc(C(=O)NC2C(=O)N3C(C(=O)O)=C(COC(C)=O)CSC23)c1 (centres undefined) returned L3MBTL1 block inconclusive, G9a inh -10.2%[12.7 µM], JMJD2A Tudor inh -9.5%, HP1b binding inh 10.4% and BAZ2B inh inconclusive.
For COc1ccc(Br)cc1-c1nc(C)c(C(C)=O)n1O the results were L3MBTL1 block 23.4%[11.4 µM], G9a inh 10µM*, JMJD2A Tudor inh -17.6%, HP1b binding inh 17.7% and BAZ2B inh -29.5%.
`CC(=O)Nc1ccc(N2C(=O)c3cccc4c(O)ccc(c34)C2=O)cc1` gave G9a inh inconclusive, JMJD2A Tudor inh inconclusive, HP1b binding inh 16.3% and BAZ2B inh 50.1µM*.
Screening O=C(CSc1nc2nc(-c3cccs3)cc(C(F)(F)F)c2c(=O)[nH]1)Nc1c(F)c(F)c(F)c(F)c1F returned L3MBTL1 block 9.5%, G9a inh -40.0%, JMJD2A Tudor inh -11.0%, HP1b binding inh 28.0% and BAZ2B inh -20.8%.
For CN(C)c1ccc(C=c2c3ccccc3n3c2c2ccccc2[n+]3C)cc1 the results were JMJD2A Tudor inh 15.8µM* and HP1b binding inh 12.6µM*.
